About 83,000 compounds went through this panel and 20% of them were active in at least one assay; those are over-represented in the sample as a whole.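 Step 1: grow cells in 96-well plates. Step 2: add test compound at a single concentration. Step 3: incubate 48 h. Step 4: record percent growth.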 Active and inactive are the calls of the source. The calls were made as follows: active = growth percent below 10; inactive = the rest.
What was measured:
Test in all cases: NCI-60 one-dose screen, 48 h (100 = growth as untreated, 0 = no growth, -100 = all killed)
Settings in all cases: 10 µM unless noted
HCT-15 colon = test system: HCT-15 colon
HT29 colon = test system: HT29 colon
SNB-75 CNS = test system: SNB-75 CNS
SNB-19 CNS = test system: SNB-19 CNS
U251 CNS = test system: U251 CNS
PC-3 prostate = test system: PC-3 prostate
SK-MEL-5 melanoma = test system: SK-MEL-5 melanoma
UACC-62 melanoma = test system: UACC-62 melanoma
LOX IMVI melanoma = test system: LOX IMVI melanoma
SK-MEL-28 melanoma = test system: SK-MEL-28 melanoma

Measured: growth

Cc1cc(Cl)ccc1Nc1nc(C(F)(F)F)ccc1C(=O)N/N=C/c1ccc(Cl)cc1
inactive: SNB-19 CNS 14.6% | SK-MEL-28 melanoma 20.9%
active: HCT-15 colon 5.02% | HT29 colon 3.44% | SNB-75 CNS -21.9% | U251 CNS 2.95% | PC-3 prostate -2.59% | SK-MEL-5 melanoma -13.8% | UACC-62 melanoma -0.152% | LOX IMVI melanoma 0.0613%

NS(=O)(=O)c1ccc(-n2ncc3c(N/N=C/c4ccccc4)ncnc32)cc1
inactive: HCT-15 colon 108% | HT29 colon 81% | SNB-75 CNS 104% | SNB-19 CNS 80.4% | U251 CNS 89.7% | PC-3 prostate 80.6% | SK-MEL-5 melanoma 86.7% | UACC-62 melanoma 96.8% | LOX IMVI melanoma 91.7% | SK-MEL-28 melanoma 95.3%

COc1cccc(/C=N\NC(=O)c2ccncc2)c1O
inactive: HCT-15 colon 23.9% | HT29 colon 67.6% | SNB-75 CNS 57.1% | SNB-19 CNS 52.6% | U251 CNS 31.6% | PC-3 prostate 47.1% | SK-MEL-5 melanoma 58.8% | UACC-62 melanoma 41.2% | LOX IMVI melanoma 15.2% | SK-MEL-28 melanoma 69.6%

Clc1ccc(C2=NN(c3ccc(Cl)cc3)C(c3cccc(Nc4ccnc5cc(Cl)ccc45)c3)C2)cc1 (stereo not given)
inactive: HCT-15 colon 85.2% | HT29 colon 77.9% | SNB-75 CNS 77.3% | SNB-19 CNS 82.3% | U251 CNS 76.8% | PC-3 prostate 65.7% | SK-MEL-5 melanoma 92.8% | UACC-62 melanoma 88.3% | LOX IMVI melanoma 85.1% | SK-MEL-28 melanoma 104%

COc1cnc2c(c1)C(=O)c1c-2n(CCCN2CCNCC2)c(=O)c2cc(F)ccc12
inactive: SNB-19 CNS 18.3% | PC-3 prostate 22.8%
active: HCT-15 colon 2.48% | HT29 colon -42.1% | SNB-75 CNS -7.98% | U251 CNS 2.03% | SK-MEL-5 melanoma -88.5% | UACC-62 melanoma -0.448% | LOX IMVI melanoma -86.8% | SK-MEL-28 melanoma -60.5%

CCN(Cc1cccc(S(=O)(=O)[O-])c1)c1ccc(C(=C2C=CC(=[N+](CC)Cc3cccc(S(=O)(=O)O)c3)C=C2)c2ccccc2S(=O)(=O)O)cc1
inactive: HCT-15 colon 103% | HT29 colon 103% | SNB-75 CNS 87.9% | SNB-19 CNS 106% | U251 CNS 99.2% | PC-3 prostate 93.7% | SK-MEL-5 melanoma 97.4% | UACC-62 melanoma 101% | LOX IMVI melanoma 96% | SK-MEL-28 melanoma 109%

Cc1cc(C)c(C(=O)c2cccs2)c(C)c1
inactive: HCT-15 colon 102% | HT29 colon 98.4% | SNB-75 CNS 86.2% | SNB-19 CNS 99.6% | U251 CNS 97.5% | PC-3 prostate 89.5% | SK-MEL-5 melanoma 109% | UACC-62 melanoma 97% | LOX IMVI melanoma 102% | SK-MEL-28 melanoma 114%

Cc1cc(=O)oc2cc(OCCn3c(C)nn(-c4ccc(Cl)cc4)c3=O)ccc12
active: HT29 colon 0.696%
inactive: HCT-15 colon 17.7% | SNB-75 CNS 20.4% | SNB-19 CNS 54.5% | U251 CNS 31.4% | PC-3 prostate 48.5% | SK-MEL-5 melanoma 10.8% | UACC-62 melanoma 43.3% | LOX IMVI melanoma 48% | SK-MEL-28 melanoma 40.8%

C(=C1c2ccccc2-c2ccccc21)c1ccccn1
inactive: HCT-15 colon 42.8% | HT29 colon 17% | SNB-75 CNS 62.5% | SNB-19 CNS 73.6% | U251 CNS 50.4% | PC-3 prostate 78.1% | SK-MEL-5 melanoma 78.3% | UACC-62 melanoma 52.9% | LOX IMVI melanoma 57.2% | SK-MEL-28 melanoma 81%

FCc1ncc(-c2ccc(C(F)(F)F)cc2)c(NC2CCCCCC2)n1
active: HCT-15 colon 9.18% [100 µM] | HT29 colon -33.6% [100 µM] | U251 CNS -29.7% [100 µM] | PC-3 prostate 7.27% [100 µM] | SK-MEL-5 melanoma -3.43% [100 µM] | UACC-62 melanoma 3.7% [100 µM] | LOX IMVI melanoma -52.6% [100 µM]
inactive: SNB-75 CNS 28.6% [100 µM] | SNB-19 CNS 32.6% [100 µM] | SK-MEL-28 melanoma 33.6% [100 µM]

COC(=O)C1CCN(S(=O)(=O)c2ccc(-c3ccccc3)cc2)CC1
inactive: HCT-15 colon 110% | HT29 colon 109% | SNB-75 CNS 87.8% | SNB-19 CNS 98.5% | U251 CNS 111% | PC-3 prostate 90.3% | SK-MEL-5 melanoma 107% | UACC-62 melanoma 98.2% | LOX IMVI melanoma 107% | SK-MEL-28 melanoma 105%

O=Cc1ncc(-c2ccc(C(F)(F)F)cc2)c(NC2CCCCCC2)n1
active: HCT-15 colon -79% [100 µM] | HT29 colon -80.8% [100 µM] | SNB-75 CNS -15.7% [100 µM] | SNB-19 CNS -47.6% [100 µM] | U251 CNS -98.2% [100 µM] | PC-3 prostate -81.7% [100 µM] | SK-MEL-5 melanoma 5.66% [100 µM] | UACC-62 melanoma -90.1% [100 µM] | LOX IMVI melanoma -73.4% [100 µM] | SK-MEL-28 melanoma -71.4% [100 µM]

CCCCN=C(N)c1ccc(OCCSCCOc2ccc(C(N)=NCCCC)cc2)cc1
inactive: HCT-15 colon 90.5% | HT29 colon 44% | SNB-75 CNS 65.7% | SNB-19 CNS 36.7% | U251 CNS 34.5% | PC-3 prostate 44.4% | SK-MEL-5 melanoma 22.6% | UACC-62 melanoma 58.3% | LOX IMVI melanoma 58.1% | SK-MEL-28 melanoma 69.6%

CN1CCC[C@@H]1CCO[C@](C)(c1ccccc1)c1ccc(Cl)cc1
inactive: HCT-15 colon 62.2% | HT29 colon 17.3% | SNB-75 CNS 52.3% | SNB-19 CNS 99.5% | U251 CNS 64.3% | PC-3 prostate 66.2% | UACC-62 melanoma 37.2% | LOX IMVI melanoma 70.7% | SK-MEL-28 melanoma 44.3%
active: SK-MEL-5 melanoma -100%

Cc1sc2nc3c4ccccc4c(NCCCN(C)C)nn3c(=O)c2c1C
inactive: HCT-15 colon 17.1% | SNB-75 CNS 54.3% | SNB-19 CNS 81.6% | U251 CNS 55.8% | PC-3 prostate 50.9% | UACC-62 melanoma 44.3%
active: HT29 colon -17.8% | SK-MEL-5 melanoma 9.72% | LOX IMVI melanoma -39% | SK-MEL-28 melanoma -87.5%

COc1ccc2cc(C3=CC(=O)CCC3)ccc2c1
inactive: HCT-15 colon 99.2% | HT29 colon 86.7% | SNB-75 CNS 95.1% | SNB-19 CNS 92.1% | U251 CNS 102% | PC-3 prostate 91.3% | SK-MEL-5 melanoma 94.3% | UACC-62 melanoma 77.1% | LOX IMVI melanoma 91.1% | SK-MEL-28 melanoma 115%

Cc1ccc(-c2cc(-c3ccccc3)n(-c3ccccc3)n2)cc1
inactive: HCT-15 colon 106% | HT29 colon 96.7% | SNB-75 CNS 99.4% | SNB-19 CNS 95.4% | U251 CNS 97.7% | PC-3 prostate 99.6% | SK-MEL-5 melanoma 106% | UACC-62 melanoma 88.2% | LOX IMVI melanoma 99% | SK-MEL-28 melanoma 98.2%

O=C(O)CCC(=O)OC[C@@H](NC(=O)C(Cl)Cl)[C@H](O)c1ccc([N+](=O)[O-])cc1
inactive: HCT-15 colon 93.9% | HT29 colon 95.8% | SNB-75 CNS 88% | SNB-19 CNS 99.4% | U251 CNS 99.3% | PC-3 prostate 87.5% | SK-MEL-5 melanoma 89.8% | UACC-62 melanoma 98% | LOX IMVI melanoma 96.7% | SK-MEL-28 melanoma 106%

O=C(/C=C/c1ccc(C(F)(F)F)cc1)c1ccc(Nc2nc(NCCO)nc(NCCO)n2)cc1
active: HT29 colon 5.46% | U251 CNS -21.2% | LOX IMVI melanoma -44.2%
inactive: HCT-15 colon 45.5% | SNB-75 CNS 55.8% | SNB-19 CNS 56.7% | PC-3 prostate 48.7% | SK-MEL-5 melanoma 76.5% | UACC-62 melanoma 79.1% | SK-MEL-28 melanoma 94.9%

COc1ccc2c(=O)c(OC)c(-c3cc(OC)c(OC)c(OC)c3)oc2c1
inactive: HCT-15 colon 101% | HT29 colon 98.2% | SNB-75 CNS 79.5% | SNB-19 CNS 92.5% | U251 CNS 96.1% | PC-3 prostate 67.7% | SK-MEL-5 melanoma 75.4% | UACC-62 melanoma 70.5% | LOX IMVI melanoma 82.7% | SK-MEL-28 melanoma 97.4%

CC(=O)N1N=C(c2ccc(Nc3ccnc4cc(Cl)ccc34)cc2)CC1c1ccc(Cl)cc1 (stereo not given)
active: SK-MEL-5 melanoma -50.1%
inactive: HCT-15 colon 30.1% | HT29 colon 25.9% | SNB-75 CNS 59.6% | SNB-19 CNS 65.6% | U251 CNS 57.9% | PC-3 prostate 37.8% | UACC-62 melanoma 44.2% | LOX IMVI melanoma 33.6% | SK-MEL-28 melanoma 45.9%

NC(=O)c1cc(Cl)ccc1NC(=O)c1ccccc1-c1ccccc1
inactive: HCT-15 colon 27.9% | SNB-19 CNS 31.9% | U251 CNS 21.4% | PC-3 prostate 23.5% | SK-MEL-5 melanoma 26.4% | UACC-62 melanoma 18.6% | LOX IMVI melanoma 28.9% | SK-MEL-28 melanoma 41.5%
active: HT29 colon 9.11% | SNB-75 CNS -5.88%

O=C(O)c1ccc2cccnc2c1O
inactive: HT29 colon 10.9% | SNB-75 CNS 23% | SNB-19 CNS 12.7% | SK-MEL-28 melanoma 44.6%
active: HCT-15 colon 7.1% | U251 CNS 8.23% | PC-3 prostate 1.21% | SK-MEL-5 melanoma 0.767% | UACC-62 melanoma 0.979% | LOX IMVI melanoma 3.31%

CCOC(=O)C1=CCC(n2cc(C)c(=O)[nH]c2=O)O1 (stereo not given)
inactive: HCT-15 colon 111% | HT29 colon 110% | SNB-75 CNS 103% | SNB-19 CNS 103% | U251 CNS 98.8% | PC-3 prostate 84.7% | SK-MEL-5 melanoma 112% | UACC-62 melanoma 96% | LOX IMVI melanoma 98.6% | SK-MEL-28 melanoma 112%

NC(=O)NS(=O)(=O)c1ccc(N2N=C(C(F)(F)F)CC2c2cc(C(F)(F)F)cc(C(F)(F)F)c2)cc1 (stereo not given)
inactive: HCT-15 colon 62.9% | HT29 colon 70.4% | SNB-75 CNS 68.1% | SNB-19 CNS 85% | U251 CNS 74.6% | PC-3 prostate 16.2% | SK-MEL-5 melanoma 75.5% | UACC-62 melanoma 82.7% | LOX IMVI melanoma 78.6% | SK-MEL-28 melanoma 84.8%

CCCCc1ccc(C(N)=O)nc1
inactive: HCT-15 colon 94.1% | HT29 colon 109% | SNB-75 CNS 79.2% | SNB-19 CNS 102% | U251 CNS 100% | PC-3 prostate 98.7% | SK-MEL-5 melanoma 101% | UACC-62 melanoma 93.1% | LOX IMVI melanoma 89%
active: SK-MEL-28 melanoma -97.1%
